Source: PubChem BioAssay (The Scripps Research Institute Molecular Screening Center)
Sampled rows, rich in hits. Any-hit rate of the full collection: about 0.87%.
IDE cell inh: inhibits human insulin-degrading enzyme in HEK cells | 0.41% of 320,000 active | inhibition, % at 5.59 µM | AID 434962 | FAbetaB cleavage, fluorescence polarization | P14735;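 active = percent inhibition above the average of all tested compounds plus 3 SD, set per screening campaign, cut at about 16% in these data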;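 note: IDE supplied by intact live HEK cells; FP after avidin binding of uncleaved biotin substrate so inhibition keeps polarization high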
NOD2-RIPK2 inh: blocks binding of human NOD2 to RIPK2; CHO BLA complementation NOD2-RIPK2, CCF4 ratio; inhibition, % at 4.98 µM; 0.38% of 360,000 active; in the data active = inhibition above about 21%
Target sequence (O43353 whole entry, looked up): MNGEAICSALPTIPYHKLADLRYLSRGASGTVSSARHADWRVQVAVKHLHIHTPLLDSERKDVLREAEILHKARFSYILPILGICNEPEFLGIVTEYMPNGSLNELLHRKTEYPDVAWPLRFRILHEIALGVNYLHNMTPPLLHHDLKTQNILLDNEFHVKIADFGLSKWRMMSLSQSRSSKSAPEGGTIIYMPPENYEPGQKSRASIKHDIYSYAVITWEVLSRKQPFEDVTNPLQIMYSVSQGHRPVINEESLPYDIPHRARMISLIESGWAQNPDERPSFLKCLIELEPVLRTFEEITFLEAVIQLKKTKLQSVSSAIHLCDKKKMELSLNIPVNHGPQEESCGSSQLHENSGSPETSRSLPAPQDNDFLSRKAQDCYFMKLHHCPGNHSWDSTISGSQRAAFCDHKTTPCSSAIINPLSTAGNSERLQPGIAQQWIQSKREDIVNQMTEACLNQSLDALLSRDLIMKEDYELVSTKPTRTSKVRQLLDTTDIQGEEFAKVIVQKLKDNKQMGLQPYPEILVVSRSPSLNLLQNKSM
TLR4-MyD88 BLA: TLR4-MyD88 interaction inhibition in cells; HeLa CL3-4 TLR4/MyD88 BLA complementation, FRET ratio; inhibition, % at 8.4 µM; 0.18% of 200,000 active; AID 861; in the data active = inhibition above about 25%
IDE cell activ: boosts human insulin-degrading enzyme activity in HEK cells; P14735; FAbeta-B cleavage, fluorescence polarization; 0% vehicle, 100% cell-free pure enzyme wells; activation, % at 5.96 µM; 0.073% of 340,000 active; AID 493087;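 active = activation above the mean of all tested compounds plus 3 SD, set per screening campaign, cut at about 17% in these data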
TLR9-MyD88 block: TLR9-MyD88 interaction inhibition | CHO BLA complementation TLR9-MyD88, CCF4 FRET ratio | inhibition, % at 4.98 µM | AID 504734 | 0.21% of 340,000 active | Q9NR96+Q99836;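 active = inhibition above the mean over all tested compounds plus 3 SD, cut at about 21% in these data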
NOD2 RIPK2 conf: confirmation of human NOD2-RIPK2 interaction inhibitors | shares compounds with NOD2-RIPK2 inh | 70% of 1,200 active | CHO cells, NOD2-RIPK2 BLA complementation, CCF4 FRET | AID 624370 | inhibition, % at 4.98 µM;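 active = mean inhibition across replicates above a set limit taken from the earlier primary screen, cut at about 21% in these data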
NOD2 BLA counter: NOD2-RIPK2 counterscreen BLA reporter activity | shares compounds with NOD2-RIPK2 inh | CHO BLA reporter, CCF4 FRET ratio | inhibition, % at 4.98 µM | 57% of 1,200 active | AID 624371;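 active = mean inhibition above the low-control mean inhibition plus three low-control SD, cut at about 11% in these data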
Hits are given with their value; – = inactive; · = not tested or not shown.

SMILES	IDE cell inh	NOD2-RIPK2 inh	TLR4-MyD88 BLA	IDE cell activ	TLR9-MyD88 block	NOD2 RIPK2 conf	NOD2 BLA counter
CCOCCCNC(=O)/C(C#N)=C/c1ccc([N+](=O)[O-])o1	–	25.7	–	–	–	53.9	27.0
O=C(O)c1cc(Cl)ccc1-c1ccc(/C=C/c2cc(C(F)(F)F)[nH]c(=O)n2)o1	–	23	–	–	–	33	42
Clc1nc2c(-c3ccccc3)nnn2c2ccccc12	–	24.1	·	–	–	80.5	61.8
CCOC(=O)C1=C(N)n2c(s/c(=C\c3cccs3)c2=O)=C(C(=O)OCC)C1c1cccs1 (configuration not stated)	–	27	–	–	–	–	–
Cc1noc2ncnc(Sc3ccccc3Cl)c12	–	28	–	–	–	23	–
CC(C)n1cc(C(=O)c2ccccc2O)cc(C#N)c1=O	–	–	–	–	–	·	·
COc1ccc(C(=O)COC(=O)CNC(=O)c2ccc(OC)cc2)cc1	–	–	–	–	–	·	·
COc1nn(-c2ccccc2)c(=O)c(Cl)c1Cl	–	27	·	–	–	27	–
CC(=O)c1ccc(/C=C/c2nc3ccccc3n2C)o1	–	54	·	·	·	68	70
CCCCCC(=O)N1C[C@@H](O)[C@H](n2cc(COC(=O)c3ccccc3)nn2)C[C@@H]1c1ccccc1	·	–	·	·	–	·	·
COc1cc(NC(=O)Cn2c(C)cc3ccccc3c2=O)cc(OC)c1OC	–	32.2	–	–	–	–	–
C#CCNC(=O)c1cc2c(Br)ccc(Br)c2nc1N	·	–	·	·	·	·	·
CC(=O)c1ccc(NC(=S)N2CCCC2)cc1	·	–	·	–	–	·	·
Cc1cc(=O)oc2cc(OCC(=O)N3CCC(O)CC3)c(Cl)cc12	–	–	·	–	–	·	·
Oc1oc(C=Nc2ccc(F)cc2F)c2ccccc12	–	–	–	–	–	·	·
CCC(C)(C)n1nnnc1C(C(C)C)N(Cc1ccco1)Cc1cc2cc3c(cc2[nH]c1=O)OCO3 (configuration not stated)	–	43.8	–	–	–	–	–
COc1ccc(C)c2sc(N(CCCN(C)C)C(=O)c3ccc(S(=O)(=O)N4CCc5ccccc5C4)cc3)nc12	–	24	·	–	–	44	16
Cc1ccc(S(=O)(=O)N2[C@H](CC(=O)c3ccccc3)OC[C@@H]2C(C)C)cc1	·	–	·	·	·	·	·
C=CS(=O)(=O)c1ccc(Oc2ccc(S(=O)(=O)C=C)cc2)cc1	–	36	–	–	–	51	17
Cc1ccc(-c2noc(N=O)c2NO)cc1	–	22.1	·	·	·	24.4	20.9
CCn1c(NCc2cc(Cl)ccc2O)nc2ccccc21	–	45.8	·	–	–	–	–
COc1cccc(C2=CC(c3cccc(OC)c3OC)n3nnnc3N2)c1 (configuration not stated)	–	–	–	–	–	·	·
COc1ccc(C2(C)NC(=O)N(CC3CCCCC3)C2=O)cc1 (configuration not stated)	–	–	·	–	–	·	·
CC1=C(CO)C(=O)OC([C@@H](C)C2CC[C@H]3C4C[C@H]5O[C@]56[C@@H](O)C=CC(=O)[C@]6(C)C4CC[C@]23C)C1 (some centres not stated)	–	46.9	·	–	–	62.6	–
COc1ccc(CCN2C(=O)C=CC2=O)cc1OC	·	43	·	–	–	51	12
SMILES	IDE cell inh	NOD2-RIPK2 inh	TLR4-MyD88 BLA	IDE cell activ	TLR9-MyD88 block	NOD2 RIPK2 conf	NOD2 BLA counter
Cc1[nH]c(=S)c(C#N)c2c1CCCC2	–	27	–	–	–	–	–
COc1cc([N+](=O)[O-])ccc1NC(=O)COC(=O)CCS(=O)(=O)c1ccc(C)cc1	–	–	·	–	–	·	·
CC1CCCC(C)N1C(=O)COC(=O)CNC(=O)c1sc2ccccc2c1Cl (configuration not stated)	–	–	·	–	–	·	·
O=C(NCCc1ccccc1)c1ccc(-c2cccnc2)c2ccoc12	·	–	·	·	·	·	·
CCC(=O)c1ccc(OCC(=O)N2CCN(c3ccccn3)CC2)cc1	–	27.8	·	–	–	–	–
O=c1c(/C=N/Nc2ccccc2)c(Sc2nnnn2-c2ccccc2)nc2ccccn12	·	–	–	–	–	·	·
COc1ccc(Cl)cc1NC(=O)COC(=O)C1CC(=O)N(Cc2ccccc2)C1 (configuration not stated)	–	–	·	–	–	·	·
COc1cc(C(=O)N(c2ccc(C)c(C)c2)C2C=CS(=O)(=O)C2)cc(OC)c1OC (configuration not stated)	–	–	–	–	–	·	·
O=C(Nc1ccc(N2CCOCC2)c(Cl)c1)c1ccc([N+](=O)[O-])o1	·	–	–	–	–	·	·
NC(=O)CC(NC(=O)c1ccc(Br)cc1)c1ccc(NC2CCCCCC2)c([N+](=O)[O-])c1 (configuration not stated)	–	–	·	–	–	·	·
O=C1c2ccccc2C(c2nnnn2-c2ccc3c(c2)OCCO3)N1Cc1ccccc1 (configuration not stated)	·	–	·	·	·	·	·
Oc1ccc(Br)c(CN2CCN(c3ncc(Cc4ccccc4)cn3)CC2)c1	·	–	·	·	·	·	·
CCN(CC)C(=O)Cn1c(=O)n(C)c2ccccc21	–	–	–	–	–	·	·
N=C1C(c2ccccc2)=C(O)CN1c1cccc(S(=O)(=O)N2CCCCC2)c1	–	–	·	–	–	·	·
Cc1nn(C2CCS(=O)(=O)C2)c(Cl)c1/C=C/C(=O)OCC(N)=O (configuration not stated)	–	–	·	–	–	·	·
CC(=O)OC1CCC2(C)C(CCC3C4CC=C(C(C)=O)C4(C)OC(=O)CC32)C1 (configuration not stated)	·	39	·	·	–	39	–
Cc1ccc(-c2nn(-c3ccccc3)cc2CN(Cc2ccccc2)C(=O)c2ccco2)o1	–	36	–	–	–	–	–
CCN(CC)S(=O)(=O)c1ccc(N/N=C/c2ccc(O)cc2)nc1	–	40	–	–	–	–	–
CC(NCc1cccc(OCc2ccccc2)c1)C(O)c1ccccc1 (configuration not stated)	–	–	–	–	–	·	·
O=C1CCCCN1CC(=O)N1CCCC(Nc2ccc(F)cc2)C1 (configuration not stated)	–	–	·	–	–	·	·
C[C@@H]1CCCCO[C@H](CN(C)S(=O)(=O)c2cccs2)[C@@H](C)CN([C@H](C)CO)C(=O)c2cc(NC(=O)C3CCCCC3)ccc2O1	·	–	·	·	–	·	·
O=C(C#Cc1cccc([N+](=O)[O-])c1)c1ccccc1	–	27.2	–	–	–	77.1	17.0
O=C(N[C@@H](Cc1ccccc1)C(=O)N1CCN(S(=O)(=O)c2ccc(F)cc2)CC1)c1ccco1	·	–	·	–	–	·	·
CC1CC(C)(C)N(C(=O)CN2C(=O)CCC2=O)c2ccccc21 (configuration not stated)	–	–	·	–	–	·	·
Cc1ccc(-c2cc(=O)c3cc(F)ccc3[nH]2)cc1	–	–	–	–	–	·	·
